# Assay results published in PubChem BioAssay (NCATS).
# Several values for one entry are separate records, joined by “and”; a condition that tells them apart may be missing. Equal values may be shown once. Records with an inconclusive call do not appear. A call without a number means that no potency is given here. For part of these data: Measured potencies and affinities stand elsewhere. Activity calls are given as the source filed them.
# Assays:
# [1] = qHTS for Activators of Parkin Expression: LOPAC Validation Assay (NLuc Reporter) (AID 720572)
# Method in brief: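 Neuronal cells with a Parkin promoter-driven FLuc/NLuc coincidence reporter were treated 24 h at 37 C in 7-point dose response (LOPAC). NLuc luminescence read after FLuc; signals normalized to DMSO and positive control (100%).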
# [2] = qHTS for Activators of Parkin Expression: LOPAC Validation Assay (FLuc Reporter) (AID 720573)
# Method in brief: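 FLuc signal from Parkin-promoter coincidence reporter neuronal cells, normalized to DMSO and positive control (100%). Cells (1,500/well) pre-incubated 24 h, then exposed to LOPAC compounds in 7-point dose response for 24 h at 37 C, 5% CO2.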
# [3] = target: T1, Hexokinase-4 (Homo sapiens) + Glucokinase regulatory protein (Homo sapiens) (UniProt P35557+Q14397); test: qHTS assay for inhibitors of recombinant human GCK-GKRP interaction: Diaphorase-coupled assay (AID 743205)
# T1 sequence (P35557 whole entry, looked up): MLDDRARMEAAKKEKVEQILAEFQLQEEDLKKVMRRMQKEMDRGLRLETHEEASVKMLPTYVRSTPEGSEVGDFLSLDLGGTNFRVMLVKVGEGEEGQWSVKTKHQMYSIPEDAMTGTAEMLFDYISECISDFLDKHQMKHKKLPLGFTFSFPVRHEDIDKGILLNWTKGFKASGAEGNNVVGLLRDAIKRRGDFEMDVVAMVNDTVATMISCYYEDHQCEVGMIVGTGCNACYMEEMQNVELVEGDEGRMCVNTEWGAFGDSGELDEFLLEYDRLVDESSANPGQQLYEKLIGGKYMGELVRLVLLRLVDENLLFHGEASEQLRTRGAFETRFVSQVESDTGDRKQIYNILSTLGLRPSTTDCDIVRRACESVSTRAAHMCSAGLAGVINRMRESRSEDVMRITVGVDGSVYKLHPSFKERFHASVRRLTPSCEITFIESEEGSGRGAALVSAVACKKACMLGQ
# T1 sequence (Q14397 whole entry, looked up): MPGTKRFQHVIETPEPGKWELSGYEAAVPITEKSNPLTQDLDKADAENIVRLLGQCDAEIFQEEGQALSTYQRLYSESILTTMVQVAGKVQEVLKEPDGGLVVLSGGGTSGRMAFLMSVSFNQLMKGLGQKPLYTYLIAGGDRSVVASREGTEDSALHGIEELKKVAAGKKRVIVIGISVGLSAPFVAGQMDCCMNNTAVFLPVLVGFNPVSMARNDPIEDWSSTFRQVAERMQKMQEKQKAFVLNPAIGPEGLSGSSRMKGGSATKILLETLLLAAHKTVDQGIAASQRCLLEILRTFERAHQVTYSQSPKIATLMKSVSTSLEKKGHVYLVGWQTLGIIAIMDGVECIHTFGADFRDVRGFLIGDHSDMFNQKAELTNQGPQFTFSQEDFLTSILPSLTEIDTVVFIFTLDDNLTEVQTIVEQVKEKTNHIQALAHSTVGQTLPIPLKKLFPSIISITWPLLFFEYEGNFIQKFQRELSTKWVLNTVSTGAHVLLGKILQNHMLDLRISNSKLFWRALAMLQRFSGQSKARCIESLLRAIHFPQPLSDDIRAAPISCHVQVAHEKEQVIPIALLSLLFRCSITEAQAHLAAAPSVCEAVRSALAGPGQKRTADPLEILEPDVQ
# Method in brief: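 A kinetic fluorescence read (Ex 525/Em 590 nm, every minute for 30 minutes) tracked resorufin from a G6PDH-diaphorase coupled GCK reaction. It contained 10 nM GST-GCK, 10 nM FLAG-GKRP, 5 mM glucose, 0.4 mM ATP in Hepes pH 7.6. Normalized to with/without-enzyme DMSO controls.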
# [4] = target: T1, Hexokinase-4 (Homo sapiens) + Glucokinase regulatory protein (Homo sapiens); test: qHTS assay for inhibitors of recombinant human GCK-GKRP interaction: ADP-Glo assay (AID 743206)
# Method in brief: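 GST-GCK and FLAG-GKRP (15 nM each in the dispensed mix, with 2 uM S6P) react with 0.4 mM ATP and 5 mM glucose (final) in Hepes pH 7.6 for 60 min at room temperature. ADP is measured by ADP-Glo luminescence.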
# [5] = target: T1, Hexokinase-4 (Homo sapiens) + Glucokinase regulatory protein (Homo sapiens); test: qHTS assay for inhibitors of recombinant human GCK-GKRP interaction: HTRF assay (AID 743207)
# Method in brief: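 After 60 min equilibration at room temperature with anti-FLAG XL665 and anti-GST antibodies, FRET ratio (665/615 nm, excitation 320 nm) was read. Proteins: GST-GCK and FLAG-GKRP, each 5 nM, plus 2 uM S6P, pH 7.1 buffer; GCK-free wells define minimum signal.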
# [6] = qHTS assay for small molecule agonists of the antioxidant response element (ARE) signaling pathway measured by Nrf2-dependant transcriptional activity (AID 720636; active = well fitted curve in the direction sought with a large enough effect in the repeat runs; an effect the other way counts as inactive or inconclusive; also: potency is read from the fitted curve at half-maximal effect)
# Method in brief: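 First, ARE-luc HepG2 cells attached for 6 hr at 37 C in 1% dialyzed FBS medium. Next, compound or DMSO was added and incubated 16 hr. Finally, ONE-Glo reagent was added and luminescence measured after 30 min.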
# [7] = qHTS assay for small molecule agonists of the antioxidant response element (ARE) signaling pathway measured by Nrf2-dependant transcriptional activity - cell viability counter screen (AID 720653; active = well fitted curve in the direction sought with a large enough effect in the repeat runs; an effect the other way counts as inactive or inconclusive); details: ARE-bla HepG2 viability, CellTiter-Glo ATP luminescence, 16 h; max response: stronger effect = lower value
# Method in brief: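 ARE-bla HepG2 cells treated with compounds for 16 h at 37C; this counter screen measures viability as intracellular ATP by CellTiter-Glo luminescence after 30 min at room temperature.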
# [8] = qHTS Assay for Identifying Gametocytocidal Compounds (AID 743244);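 also: actives lower the fluorescent signal which means gametocytes are killed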; details: P. falciparum 3D7 stage III-V gametocytes, alamarBlue, 72 h; max response: stronger effect = lower value
# Method in brief: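 Using 20,000 stage III–V 3D7 gametocytes per well, compounds were incubated 72 h under 37 °C/5% CO2. Viability was then assessed by 24 h alamarBlue reduction, measured fluorometrically at 525/598 nm.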
# [9] = qHTS assay for cell viability of HEK293 cells (AID 743288); details: ATP luminescence (CellTiter-Glo), 18 h; max response: stronger effect = lower value; also: nearly all actives have a fitted effect of over 50% in size
# Method in brief: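 Total intracellular ATP, measured with a luciferase-coupled reagent, indicates the number of viable HEK293 cells. Exposure to test chemicals lasts 18 h at 37 C in 1,536-well format at 2,000 cells/well.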
# [10] = qHTS assay for cell viability of the p53RE-bla HCT-116 cell line (AID 743292); also: nearly all actives have a fitted effect of over 55% in size
# Method in brief: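 Quantitative high-throughput format: compounds in DMSO were pinned onto p53RE-bla HCT-116 cells (4,000/well) and incubated 16 h at 37 C. Total intracellular ATP, read by CellTiter-Glo luminescence, reflects viable cell number.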
# [11] = Ebola virus entry assay, green channel fluorescence
# [12] = qHTS assay for small molecule antagonists of the retinoid-related orphan receptor gamma (ROR-gamma) signaling pathway - cell viability counter screen (AID 720652; active = well fitted curve in the direction sought with a large enough effect in the repeat runs; an effect the other way counts as inactive or inconclusive;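 also: CHO reporter cells with doxycycline-induced ROR-gamma expression; compound exposure lasted 16 hr before ATP read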)
# Method in brief: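 Counter screen in CHO cells carrying TET-inducible ROR-gamma and an ROR response element-luciferase reporter; cells plated 5 hr, compound pinned, doxycycline added, then 16 hr at 37 C. Viability read as intracellular ATP by CellTiter-Glo luminescence.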
# [13] = qHTS profiling for inhibitors of Plasmodium falciparum (3D7) proliferation (AID 743322);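 also: infected erythrocytes exposed to compound for 72 h before lysis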; details: P. falciparum 3D7 proliferation; at 28.7 µM (top of the series) unless noted
# Method in brief: (§1)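 Erythrocytes infected with P. falciparum (0.3% parasitemia, 2.5% hematocrit) incubated with compounds 72 h at 37 C, 5% CO2. Lysis with saponin/Triton buffer containing SYBR Green I, overnight at room temperature in the dark; DNA fluorescence (485/535 nm) normalised to 0.29 uM artemisinin and DMSO.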
# [14] = qHTS profiling for inhibitors of Plasmodium falciparum (DD2) proliferation (AID 743323; call rule not given here); details: lower = more inhibition; at 28.7 µM (top of the series) unless noted
# Method in brief: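 Parasite DNA quantified by SYBR Green fluorescence (ex 485, em 535 nm) after saponin/Triton lysis and overnight dark incubation. Cultures: 0.3% parasitemia, 2.5% hematocrit, 72 h, 37 C; data scaled between DMSO and 0.29 uM artemisinin.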
# [15] = qHTS profiling of the MIPE4 collection as inhibitors of Plasmodium falciparum (3D7) proliferation (AID 743344; call rule not given here); details: P. falciparum 3D7 in erythrocytes, SYBR Green DNA fluorescence, 72 h; at 28.5 µM (top of the series)
# Method in brief: as §1
# [16] = qHTS profiling of the MIPE4 collection as inhibitors of Plasmodium falciparum (DD2) proliferation (AID 743345; call rule not given here); details: P. falciparum Dd2 in erythrocytes, SYBR Green DNA, 72 h; at 28.5 µM (top of the series) unless noted
# Method in brief: as §1
# [17] = qHTS profiling of the MIPE4 collection as inhibitors of Plasmodium falciparum (DD2) proliferation (Rep 2) (AID 743346; call rule not given here); details: P. falciparum Dd2 in erythrocytes, SYBR Green DNA, 72 h; at 28.5 µM (top of the series)
# Method in brief: as §1
# [18] = qHTS profiling for inhibitors of Plasmodium falciparum (HB3) proliferation (AID 743324); details: Plasmodium falciparum HB3 blood-stage proliferation; at 28.7 µM (top of the series) unless noted
# Method in brief: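 P. falciparum HB3 grown in erythrocytes (0.3% parasitemia, 2.5% hematocrit final) with compound for 72 h at 37 C, 5% CO2. Parasite DNA detected by SYBR Green after saponin/triton lysis overnight; normalized to 0.29 uM artemisinin and DMSO.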
# [19] = qHTS profiling of the MIPE4 collection as inhibitors of Plasmodium falciparum (HB3) proliferation (AID 743347; call rule not given here); details: P. falciparum HB3 in erythrocytes, SYBR Green DNA, 72 h; at 28.5 µM (top of the series)
# Method in brief: as §1
smiles,measurement,setting,value
Cc1nccc2c1[nH]c1ccccc12,outcome,[1],inactive
same,outcome,[2],inactive
same,outcome,[3],inactive
same,outcome,[4],inactive
same,outcome,[5],inactive
O=C(Cc1ccc(Cl)c(Cl)c1)N1CCCCC1CN1CCCC1 (stereo not drawn),outcome,[1],inactive
same,outcome,[2],inactive
same,outcome,[3],inactive
same,outcome,[4],inactive
same,outcome,[5],inactive
NC(=NCCC[C@H](N)C(=O)O)N[N+](=O)[O-],outcome,[1],inactive
same,outcome,[2],inactive
same,outcome,[3],inactive
same,outcome,[4],inactive
same,outcome,[5],inactive
O=C(O)c1cc(Oc2ccc(C(F)(F)F)cc2Cl)ccc1[N+](=O)[O-],Potency,[6],inactive
same,max response,[7],-5.54% (inactive)
same,max response,[8],-10.7% (inactive)
same,max response,[9],-14.8% (inactive)
same,Potency,[10],inactive
same,outcome,[11],inactive
C[N+]1(C)C2CCC1CC(OC(=O)C(CO)c1ccccc1)C2 (stereo not drawn),outcome,[1],inactive
same,outcome,[2],inactive
same,outcome,[3],inactive
same,outcome,[4],inactive
same,outcome,[5],inactive
CCCN1CCO[C@@H]2c3cc(O)ccc3OC[C@H]21,outcome,[1],inactive
same,outcome,[2],inactive
same,outcome,[3],inactive
same,outcome,[4],inactive
same,outcome,[5],inactive
NCc1cc(=O)[nH]o1,outcome,[1],inactive
same,outcome,[2],inactive
same,outcome,[3],inactive
same,outcome,[4],inactive
same,outcome,[5],inactive
same,max response,[8],24.8% (inactive)
O=C(O)Cc1cnc[nH]1,outcome,[1],inactive
same,outcome,[2],inactive
same,outcome,[3],inactive
same,outcome,[4],inactive
same,outcome,[5],inactive
Cc1ccc(Cl)c(O)c1,max response,[8],-0.773% (inactive)
same,outcome,[11],inactive
O=[N+]([O-])c1c2ccccc2cc2ccccc12,Potency,[12],inactive
same,max response,[7],-1.85% (inactive)
same,max response,[9],-0.948% (inactive)
same,Potency,[10],inactive
same,outcome,[11],inactive
COC(=O)c1cncn1C(C)c1ccccc1 (stereo not drawn),max response,[8],-7.45% (inactive)
same,outcome,[11],inactive
NC1CCc2cc(O)c(O)cc2C1 (stereo not drawn),outcome,[1],inactive
same,outcome,[2],inactive
same,outcome,[3],inactive
same,outcome,[4],inactive
same,outcome,[5],inactive
NCCc1c[nH]c2ccc(O)cc12,outcome,[1],inactive
same,outcome,[2],inactive
same,outcome,[3],inactive
same,outcome,[4],inactive
same,outcome,[5],inactive
O=C(O)C(Cl)Cl,Potency,[6],inactive
same,max response,[7],-10.5% (inactive) and 2.18% (inactive)
same,max response,[9],-7.67% (inactive) and 1.66% (inactive)
same,Potency,[10],inactive
same,outcome,[11],inactive
CN1C2CCC1CC(OC(=O)c1cc(Cl)cc(Cl)c1)C2 (stereo not drawn),outcome,[1],inactive
same,outcome,[2],inactive
same,outcome,[3],inactive
same,outcome,[4],inactive
same,outcome,[5],inactive
CNCCc1ccc(O)c(O)c1,outcome,[1],inactive
same,outcome,[2],inactive
same,outcome,[3],inactive
same,outcome,[4],inactive
same,outcome,[5],inactive
O=C(O)COc1ccccc1,Potency,[6],inactive
same,Potency,[12],inactive
same,max response,[7],-7.55% (inactive)
same,max response,[9],-7.91% (inactive)
same,Potency,[10],inactive
same,outcome,[11],inactive
[Cl][In]([Cl])[Cl],Potency,[6],42.2 µM (active)
same,outcome,[11],inactive
CCCN(CCC)C1CCc2ccc(O)cc2C1 (stereo not drawn),outcome,[1],inactive
same,outcome,[2],inactive
same,outcome,[3],inactive
same,outcome,[4],inactive
same,outcome,[5],inactive
C/C=C(/C)C(=O)O[C@H]1C(C)=C2[C@H]([C@@H]1OC(=O)CCCCCCC)[C@@](C)(OC(C)=O)C[C@H](OC(=O)CCC)[C@@]1(O)[C@H]2OC(=O)[C@@]1(C)O,remaining parasite growth % (stronger effect = lower value),[13],-0.149%
same,"activity, percent of control",[14],1.02%
COc1ccc2c(c[n+](C)c3c4cc5c(cc4ccc23)OCO5)c1OC,remaining parasite growth % (stronger effect = lower value),[13],47.6%
same,"activity, percent of control",[14],36.7%
O=C(NCC1CCOCC1)c1cnc(Nc2ccc(Cl)cc2Cl)nc1C(F)(F)F,"parasite growth, % of DMSO control",[15],52.4%
same,"parasite growth remaining, % of DMSO control (lower = more inhibition)",[16],102%
same,"parasite growth, % of control (lower = inhibition)",[17],52.2%
O=C(Oc1ccc([N+](=O)[O-])cc1)N1CCC(C(O)(c2ccc3c(c2)OCO3)c2ccc3c(c2)OCO3)CC1,remaining parasite growth % (stronger effect = lower value),[13],26.6%
same,"activity, percent of control",[14],90.2%
same,"remaining proliferation (% of control), lower = more inhibition",[18],75.8%
same,"parasite growth, % of DMSO control",[15],63%
same,"parasite growth, % of control (lower = inhibition)",[17],33.6%
same,"growth, % of control",[19],77.1%
O=C(Oc1ccc([N+](=O)[O-])cc1)N1CCN(Cc2cccc(Oc3ccccc3)c2)CC1,"parasite growth, % of DMSO control",[15],95.8%
same,"parasite growth remaining, % of DMSO control (lower = more inhibition)",[16],92.5%
same,"parasite growth, % of control (lower = inhibition)",[17],181%
CCOP(=O)(OCC)C(C)NC(=O)N(CCCl)N=O (stereo not drawn),"parasite growth, % of DMSO control",[15],103%
same,"parasite growth remaining, % of DMSO control (lower = more inhibition)",[16],97.6%
same,"parasite growth, % of control (lower = inhibition)",[17],135%
